{"source": "PubChem BioAssay AID2732", "about": "(Emory University Molecular Libraries Screening Center, 2010)", "note": "Hit rate of the full screen: of about 220,000 compounds, about 8,200 (3.7%) were called active. For the sample, actives were picked, then their nearest neighbours and some compounds at random. Values without a mark were called inactive.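 The calls were made as follows: active = compounds that reduced the stress-induced luciferase reporter signal by more than about 70% of percent inhibition (limit read from the data); inactive = the rest.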", "data": [{"assay": "blockers of ER-stress CHOP reporter expression – cell-based, unfolded protein response, luciferase reporter, primary screen (AID 2732);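 also: 0% = tunicamycin plus vehicle and 100% = wells without tunicamycin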", "settings": "CHO-K1 CHOP-promoter luciferase, tunicamycin-induced, 15-18 h; at 10 µM; hits give high values", "values": [{"smiles": "CSc1nc(C)nc2c1c(=O)n(C)c(=O)n2C", "inhibition": "11.2%"}, {"smiles": "CC(=O)Oc1ccccc1C(=O)Nc1ncc([N+](=O)[O-])s1", "inhibition": "72.1% (active)"}, {"smiles": "COc1ccc(CC(=O)Nc2ccc(C(=O)NC(C)(C)C)cc2)cc1", "inhibition": "19.1%"}, {"smiles": "CC(C)=C1SC(N2CCN(c3ccc(C)c(Cl)c3)CC2)=NC1=O", "inhibition": "23.3%"}, {"smiles": "O=c1c(-c2ccc3c(c2)OCCO3)c(C(F)(F)F)oc2cc(O)cc(O)c12", "inhibition": "13.2%"}, {"smiles": "Cc1ccc(C)c2[nH]c(=O)c(CN(Cc3cccnc3)C(=S)NCc3ccco3)cc12", "inhibition": "2.47%"}, {"smiles": "CNC(=O)c1ccsc1NC(=O)c1ccc(S(=O)(=O)N2CCc3ccccc32)cc1", "inhibition": "37.3%"}, {"smiles": "CN(C)S(=O)(=O)c1ccc(NC(=O)COC(=O)Cn2[nH]c(=O)c3ccccc3c2=O)cc1", "inhibition": "0.58%"}, {"smiles": "O=C(Oc1ccc(-c2nc(-c3ccccn3)no2)cc1)c1ccccc1", "inhibition": "83.7% (active)"}, {"smiles": "CCn1c(SCC(=O)Nc2nc3ccc(OC)cc3s2)nnc1-c1ccoc1C", "inhibition": "14.3%"}, {"smiles": "C=CCOc1ccc(/C=C2\\SC(=S)N(CCC(=O)O)C2=O)cc1", "inhibition": "88% (active)"}, {"smiles": "CCC1(CC)Cc2ccccc2-c2nc3ccccc3c(=O)n21", "inhibition": "16.7%"}, {"smiles": "O=C(c1ccc(Cl)cc1)c1cnc(Nc2ccccc2)s1", "inhibition": "70.1% (active)"}, {"smiles": "COc1ccc(C(=O)/C=C/Nc2ccccn2)cc1", "inhibition": "73.5% (active)"}, {"smiles": "Cc1cccc(N(CC(=O)N=Nc2c(O)[nH]c3ccccc23)S(C)(=O)=O)c1C", "inhibition": "27%"}, {"smiles": "Cc1ccc(NC(=O)C(=O)NCc2ccc(/C=N/NC(=O)c3c(C)nc4cc(C)ccn34)o2)cc1", "inhibition": "78.9% (active)"}, {"smiles": "CCOC(=O)c1cnc(COc2ccccc2Cl)[nH]c1=O", "inhibition": "-0.7%"}, {"smiles": "Cc1ccc(-c2noc(CN3CCN(Cc4ccccc4)CC3)n2)cc1", "inhibition": "38.4%"}, {"smiles": "Oc1[nH]c2ccc(Br)cc2c1N=Nc1nn[nH]n1", "inhibition": "-5.13%"}, {"smiles": "C/C=C(/C)C(=O)O[C@@H]1c2cc3c(c4c2[C@@]2(CO4)C(=O)C(OC)=C(OC)C=C2C[C@@H](C)[C@H]1C)OCO3", "inhibition": "2.19%"}, {"smiles": "O=C(Nc1ccc2c(c1)CCC2)c1cccc(S(=O)(=O)Nc2ccccc2Cl)c1", "inhibition": "33.4%"}, {"smiles": "Cn1c(=O)c2[nH]c(NCC3CCCO3)nc2n(-c2ccccc2)c1=O", "note": "(stereo unspecified)", "inhibition": "8.41%"}, {"smiles": "Fc1ccc(/C=N/Nc2nc(-c3cccnc3)nc3ccccc23)cc1", "inhibition": "1.02%"}, {"smiles": "Nc1ccccc1SC(C[N+](=O)[O-])c1ccccc1", "note": "(stereo unspecified)", "inhibition": "46.3%"}, {"smiles": "CCOC(=O)C1=C(CSc2nccn2C)NC(=O)NC1c1ccc(OC)cc1", "note": "(stereo unspecified)", "inhibition": "34.2%"}, {"smiles": "Cc1ccc(C(=O)c2c(NC(=O)c3ccccc3)sc(C)c2C)cc1", "inhibition": "53.1%"}, {"smiles": "CC(c1ccco1)N(C(=O)Nc1ccccc1)C1CCCCC1", "note": "(stereo unspecified)", "inhibition": "36.4%"}, {"smiles": "CCCN(CCC)c1ccc(C(O)c2nnc(-c3ccccc3)o2)cc1", "note": "(stereo unspecified)", "inhibition": "91.7% (active)"}, {"smiles": "S=C(Nc1cccc(Cl)c1)Nc1ccc2cn[nH]c2c1", "inhibition": "-22.9%"}, {"smiles": "Cc1ccccc1NC(=O)Cc1nnc(SCC(=O)N2CCN(c3ccccc3)CC2)n1C", "inhibition": "26.1%"}, {"smiles": "Cc1ccc(NC(=O)NC(=O)N(C2CCCCC2)S(=O)(=O)c2ccccc2)cc1", "inhibition": "84% (active)"}, {"smiles": "CN(C)/C=C(/C(=O)c1ccc(Cl)c(Cl)c1)c1nnnn1-c1ccccc1", "inhibition": "-4.76%"}, {"smiles": "CN(C(=O)CSc1nncc2ccccc12)C1CCCCC1", "inhibition": "4.17%"}, {"smiles": "c1ccc(C2c3[nH]c4ccccc4c3CCN2Cc2cccn2-c2cccnc2)nc1", "note": "(stereo unspecified)", "inhibition": "-19.1%"}, {"smiles": "COC(=O)/C=C(\\Oc1ccccc1)C1(O)CCCCC1", "inhibition": "7.27%"}, {"smiles": "CN(C)c1nc(=Nc2cccc(Cl)c2)ss1", "inhibition": "74.4% (active)"}, {"smiles": "Cc1ccc(O)c(CNc2nc3ccccc3n2C)c1", "inhibition": "11.9%"}, {"smiles": "CC(=O)Nc1nonc1-c1nc2ccccc2n1Cc1ccccn1", "inhibition": "33.7%"}, {"smiles": "Cc1cc(NC(=O)CSc2nc3ccccc3n2CC(C)C)no1", "inhibition": "-2.4%"}, {"smiles": "Cc1cnc(C(=O)OCC(=O)NCCCc2ccccc2)cn1", "inhibition": "4.94%"}, {"smiles": "COc1ccc(NC2=CC(=S)NC(C)(C)C2)cc1", "inhibition": "0.78%"}, {"smiles": "CCOc1cc(C)c(Cl)cc1S(=O)(=O)n1nnc2ccccc21", "inhibition": "73.7% (active)"}, {"smiles": "CCNc1nc(NCC)nc(N/N=C/c2ccc(O)c(OC)c2)n1", "inhibition": "-5.61%"}, {"smiles": "Cc1ccc(-n2c(SCC(=O)Nc3ccc4c(c3)OCO4)nnc2-c2ccccn2)cc1", "inhibition": "23%"}, {"smiles": "Cc1ccc(S(=O)(=O)N(C)C)cc1NC(=O)COC(=O)c1c(C)noc1C", "inhibition": "22.9%"}, {"smiles": "Cc1ccc(-c2cn3cc([N+](=O)[O-])ccc3n2)cc1", "inhibition": "54.5%"}, {"smiles": "Nc1ccc2nn(-c3ccc(Cl)cc3)nc2c1", "inhibition": "30.4%"}, {"smiles": "NC(=O)COc1ccc(C23CC4CC(CC(C4)C2)C3)cc1", "inhibition": "103% (active)"}, {"smiles": "CCOc1ccccc1C1CC(c2cccc(NS(C)(=O)=O)c2)=NN1C(=O)c1ccccc1", "note": "(stereo unspecified)", "inhibition": "-2.91%"}, {"smiles": "O=c1ccn(Cc2ccccc2Cl)cc1", "inhibition": "68.6%"}, {"smiles": "C=CCN(CC=C)S(=O)(=O)c1ccc(C(=O)Nc2nc3c(s2)CCc2ccccc2-3)cc1", "inhibition": "71% (active)"}, {"smiles": "COc1ccc(NS(=O)(=O)c2ccc(NC(=O)C(C)(C(F)(F)F)C(F)(F)F)cc2)nn1", "inhibition": "-4.95%"}, {"smiles": "Cc1cccc(OCCC(=O)Nc2cc(S(=O)(=O)N3CCCCC3)ccc2N2CCOCC2)c1", "inhibition": "40.4%"}, {"smiles": "CCOC(=O)CN(C)S(=O)(=O)c1ccc(-c2cc(C(=O)OC)sc2C(F)(F)F)cc1", "inhibition": "-2.09%"}, {"smiles": "CC(=O)NCC(O)c1ccc([N+](=O)[O-])cc1", "note": "(stereo unspecified)", "inhibition": "5.99%"}, {"smiles": "CC1CCCN(Cc2nc3c(c(=O)n(C)c(=O)n3C)n2CC(=O)c2ccccc2)C1", "note": "(stereo unspecified)", "inhibition": "3.62%"}, {"smiles": "Cc1ccc(/C=N/NC(=O)COc2ccccc2-c2ccccc2)cc1", "inhibition": "90.4% (active)"}, {"smiles": "Cc1ccccc1NC(=O)NCc1ccco1", "inhibition": "-12.4%"}, {"smiles": "Cc1ccccc1Nc1c(-c2ccccc2)nc2ncccn12", "inhibition": "1.44%"}, {"smiles": "CCCCCOC(=O)NCCOC(=O)Nc1ccc(C(=O)OCC)cc1", "inhibition": "83.8% (active)"}, {"smiles": "O=C(CCc1ccccc1)Nc1ncc([N+](=O)[O-])s1", "inhibition": "-9.45%"}, {"smiles": "COc1ccc(C(=O)N/N=C2\\CCS(=O)(=O)c3ccc(F)cc32)cc1OC", "inhibition": "-0.83%"}, {"smiles": "O=C(CCCN1C(=O)/C(=C\\c2ccccc2)SC1=S)Nc1ccccc1O", "inhibition": "27%"}, {"smiles": "O=C(O)CC1=C(Nc2ccccc2)C(=O)N(c2ccccc2)C1c1ccc(Cl)cc1", "note": "(stereo unspecified)", "inhibition": "8.1%"}, {"smiles": "O=[N+]([O-])c1cc(S(=O)(=O)CCCN2CCOCC2)ccc1F", "inhibition": "97.8% (active)"}, {"smiles": "O=C(NCc1ccccc1)c1ccc(S(=O)(=O)Nc2cccc(C(F)(F)F)c2)cc1", "inhibition": "26.6%"}, {"smiles": "O=S(=O)([N-]c1nc2ccccc2nc1-[n+]1ccc(Cc2ccccc2)cc1)c1ccc(Br)s1", "inhibition": "21.4%"}, {"smiles": "COc1ccc(C(=O)NCC(=O)N/N=C/c2ccc([N+](=O)[O-])o2)cc1OC", "inhibition": "-82.2%"}, {"smiles": "NC(=O)c1ccc(CN2CCC(Cc3ccccc3)CC2)cc1", "inhibition": "-9.98%"}, {"smiles": "CN(C)CCCN(Cc1cc2cc3c(cc2[nH]c1=O)OCCO3)C(=O)NC1CCCCC1", "inhibition": "5.43%"}, {"smiles": "COCCn1c(C)cc(C2=NNC(=Nc3ccc(F)cc3)SC2)c1C", "inhibition": "-7.2%"}, {"smiles": "Cc1ccc(C(=O)NC(=S)Nc2ccc3[nH]c(=O)[nH]c3c2)cc1C", "inhibition": "1.63%"}, {"smiles": "CC1=NN(C(=O)c2ccc(Br)cc2)C(O)(c2ccccc2)C1", "note": "(stereo unspecified)", "inhibition": "16.6%"}, {"smiles": "O=C(CC(=O)Nc1ccc(Cl)c(Cl)c1)N/N=C/c1ccc(O)cc1", "inhibition": "23.4%"}, {"smiles": "COC(=O)c1scc(C)c1NC(=O)CSc1ccc(Cl)cc1", "inhibition": "16.3%"}, {"smiles": "Cc1nn(-c2ccccc2)c(=O)c2noc(C)c12", "inhibition": "1.49%"}, {"smiles": "CCOC(=O)N1CCN(Cc2nc(N)nc(Nc3ccc(C)cc3)n2)CC1", "inhibition": "30.1%"}, {"smiles": "CCOn1c(SC(C)C)nc2ccccc2c1=O", "inhibition": "-9.05%"}, {"smiles": "Cc1onc(-c2ccc(Cl)cc2)c1-c1ccnn1S(=O)(=O)c1ccc(Cl)cc1", "inhibition": "57.9%"}, {"smiles": "Cc1cc2nc3c(=O)n(Cc4ccccc4)c(=O)[nH]c3nc2cc1N", "inhibition": "3.92%"}, {"smiles": "N/C(=N\\S(=O)(=O)c1cc(C(F)(F)F)cc(C(F)(F)F)c1)c1cccs1", "inhibition": "34.7%"}, {"smiles": "CCc1nnc(NC(=O)c2cccc(S(=O)(=O)N(C)c3ccc(OC)cc3)c2)s1", "inhibition": "28.5%"}, {"smiles": "O=C(N/N=C/c1ccccn1)c1ccc(S(=O)(=O)N2CCCCCC2)cc1", "inhibition": "-0.54%"}, {"smiles": "Cc1ccc(/C=N/NC(=O)CSc2ccccn2)o1", "inhibition": "-0.26%"}, {"smiles": "Cc1ccc(S(=O)(=O)/N=C(/Nc2ccc3[nH]c(=O)[nH]c3c2)c2ccccc2)cc1", "inhibition": "-16.7%"}, {"smiles": "CCCc1nc2ccccc2c(C(=O)OCC(=O)c2ccc3c(c2)NC(=O)CO3)c1CC", "inhibition": "102% (active)"}, {"smiles": "COc1ccc2[nH]c(=S)cc(C)c2c1", "inhibition": "-0.1%"}, {"smiles": "CCN(CC)CCC(c1ccc2c(c1)OCO2)c1c(OC)cc(OC)c2c(-c3ccccc3)cc(=O)oc12", "note": "(stereo unspecified)", "inhibition": "-37.9%"}, {"smiles": "O=C(c1ccccc1)c1ccc2nc(N3CCCCC3)c3nncn3c2c1", "inhibition": "19.1%"}, {"smiles": "COc1ccc(Nc2cc(=O)n(-c3ccccc3)c3c2c(=O)n(C)c(=O)n3C)cc1", "inhibition": "7.22%"}, {"smiles": "C/C=C/C(=O)Nc1ccc(N2CCN(c3ccc(C(F)(F)F)cn3)CC2)nc1", "inhibition": "1.12%"}, {"smiles": "Cc1nnc(SCC(=O)N/N=C/c2cn(-c3ccccc3)nc2-c2ccc(F)cc2)n1-c1ccccc1", "inhibition": "97.1% (active)"}, {"smiles": "CCOc1cc(/C=C(/C#N)c2ccc(Cl)cc2)cc(Cl)c1OCC(=O)O", "inhibition": "87.8% (active)"}, {"smiles": "CCOC(=O)c1cc(C)nc(S(C)(=O)=O)c1C#N", "inhibition": "-90.6%"}, {"smiles": "N/C(=N\\OC(=O)Nc1ccccc1)c1ccno1", "inhibition": "-5.09%"}, {"smiles": "COc1cc(N2C(=O)CC3(CCCC3)CC2=O)cc(OC)c1OC", "inhibition": "-7%"}]}]}
